A short description of assay [1]: qHTS assay for small molecule agonists of the p53 signaling pathway (AID 651631; calls by dose curve; note: nearly all actives have a fitted effect of over 15% in size; note: potency is the fitted concentration of half-maximal effect). Put shortly:
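Read-out is beta-lactamase FRET fluorescence measured 2 h after substrate addition at room temperature, in HCT-116 cells with a p53 response element-driven reporter exposed to compounds for 16 h at 37 °C.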
On the technique in general: In qHTS, concentration-response curves come from the screen itself.

The nature of assay [2]: qHTS assay for small molecules that induce genotoxicity in human embryonic kidney cells expressing luciferase-tagged ATAD5 (AID 651632). Note: nearly all actives have a fitted effect of over 15% in size. The method in brief:
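Luminescent reporter readout, HEK293T ATAD5-luc line: 16 hr drug exposure (37C, 5% CO2) followed by Amplite, 30 min RT.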

The nature of assay [3]: qHTS assay for small molecule agonists of the p53 signaling pathway - cell viability (AID 651633; calls by dose curve; note: nearly all actives have a fitted effect of over 30% in size; note: potency is the fitted concentration of half-maximal effect). The method in brief:
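p53RE-bla cells were treated with compound for 16 hours at 37 C. Cytotoxicity was then measured as CellTiter-Glo luminescence after 30 min at room temperature.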

The nature of assay [4]: qHTS assay for small molecules that induce genotoxicity in human embryonic kidney cells expressing luciferase-tagged ATAD5 - cell viability (AID 651634; calls by dose curve; note: nearly all actives have a fitted effect of over 25% in size; note: potency is the fitted concentration of half-maximal effect). The method in brief: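 Viability read: CellTiter-Fluor fluorescence, 30 min at 37C. Cells: HEK293T, luciferase-tagged ATAD5. Exposure: 15.5 hr, 37C, 5% CO2, compound or DMSO vehicle.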
The nature of assay [5]: qHTS assay for small molecule disruptors of the mitochondrial membrane potential - cell viability (AID 720634; calls by dose curve; note: nearly all actives have a fitted effect of over 20% in size; note: potency is the fitted concentration of half-maximal effect). The method in brief: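 HepG2, 1 hr compound, 37 C. ATP luminescence via CellTiter-Glo, 30 min RT, same well as m-MPI.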
Assay [6] in a line: qHTS assay for small molecule disruptors of the mitochondrial membrane potential (AID 720635). Note: potency is the fitted concentration of half-maximal effect. The method in brief: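 HepG2 cells exposed to compound 1 hr at 37C, then Mito-MPS dye 30 min. Ratio read of aggregate (540/590 nm) versus monomer (490/535 nm) fluorescence.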
A short description of assay [7]: qHTS assay to test for compound auto fluorescence at 590 nm (red) in HepG2 cells (AID 720674). Put shortly:
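Seeding: 2,000 HepG2 cells/well, MEM/10% FBS, overnight 37 C. Dosing: compound vs DMSO. Incubation: 1 hr, 37 C, 5% CO2. Read: fluorescence 540 ex/590 em, Rose Bengal sodium as red reference.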

A short description of assay [8]: qHTS assay to test for compound auto fluorescence at 535 nm (green) in HepG2 cells (AID 720675).
Assay [9] can be described thus: qHTS assay to test for compound auto fluorescence at 460 nm (blue) in HEK293 cells (AID 720678). Put shortly: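 Measured: blue fluorescence (Ex 405/Em 460 nm) of compound-treated HEK293 cells, incubated overnight at 37C with 5% CO2 and scaled to triamterene equivalents.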
Assay [10] is described as follows: qHTS assay to test for compound auto fluorescence at 590 nm (red) in HEK293 cells (AID 720679). Put shortly:
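Using HEK293 cells at 2,000 per well, the screen added 23 nL of each compound after cell attachment and incubated overnight (37C, 5% CO2). The plate reader then captured red-label fluorescence, Ex/Em 540/590nm.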

Several values for one entry are separate records, joined by “and”; a condition that tells them apart may be missing. Equal values may be shown once. Inconclusive results are not listed. Activity calls are given as the source filed them. Unless noted, calls come from the whole dose curve; as a rule, active = well fitted curve in the direction sought with a large enough effect in the repeat runs; inconclusive = weak or mixed curves; inactive = no such curve, though single readings can be large; an effect the other way counts as inactive or inconclusive. Positions of bridges follow the written chain, without caps; N, C: chain ends. Non-standard residues stand in square brackets, D forms with d. Residues, ends and D or L forms follow the SMILES beside them. *: point of attachment. X1 = CC[C@@H](C)[C@@H](N)C1=N[C@H](C(=O)*)CS1; d(aIle) = CC[C@H](C)[C@@H](N)C(=O)O; dOrn = NCCC[C@@H](N)C(=O)O; Orn = NCCC[C@H](N)C(=O)O

As to `O=C(O)/C=C/C(O)c1ccc(Cl)cc1` (stereo not given), the Potency entry in [1], in [2], in [3], in [4], in assay [5] and in [6] was “inactive” throughout. Besides, the Potency result in [8] and in [9] was “inactive” in each case. The outcome in assay [7] and in assay [10] was inactive.
For `CCOC(=O)Cc1ccc(-c2ccccc2)cc1`, the Potency entry in assay [1], in assay [2], in assay [3], in assay [4], in assay [5] and in assay [6] was “inactive” in each case. For the same compound, the Potency result in assay [8] and in assay [9] was “inactive” throughout. In addition, the compound was classed as inactive in assay [7] and in [10].
As for `CN1C(=O)C[C@@H](C(=O)N[C@@H](Cc2cnc[nH]2)C(=O)N2CCC[C@H]2C(N)=O)NC1=O`, the Potency result in assay [1], in [2], in assay [3], in assay [4], in assay [5] and in assay [6] was “inactive” each time. For the same compound, the Potency result in assay [8] and in assay [9] was “inactive” in each case. The compound was classed as inactive in assay [7] and in assay [10].
Regarding `CC[C@@H](C)[C@@H](N)C1=N[C@H](C(=O)N[C@@H](CC(C)C)C(=O)N[C@@H](CCC(=O)O)C(=O)N[C@@H](C(=O)N[C@@H]2CCCCNC(=O)[C@@H](CC(N)=O)NC(=O)[C@@H](CC(=O)O)NC(=O)[C@@H](Cc3cnc[nH]3)NC(=O)[C@@H](Cc3ccccc3)NC(=O)[C@@H]([C@H](C)CC)NC(=O)[C@@H](CCCN)NC2=O)[C@@H](C)CC)CS1` (X1-LE[d(aIle)][dK][dOrn][dI][dF][dH][dD][dN]; lactam 4-C), the Potency entry in assay [1], in [2], in assay [3], in assay [4], in assay [5] and in assay [6] was “inactive” throughout. In addition, the Potency entry in [8] and in assay [9] was “inactive” in each case. The compound was classed as inactive in [7] and in [10].
As for `CC12CCC(C1)C(C)(C)C2=O` (stereo not given), the Potency result in [1], in assay [2], in assay [3], in assay [4], in [5] and in [6] was “inactive” each time. Moreover, the Potency result in assay [8] and in assay [9] was “inactive” each time. Besides, the call in assay [7] and in assay [10] was inactive.
For `COc1cc(/C=C/C(=O)CC(=O)/C=C/c2ccc(O)c(OC)c2)ccc1O`, the Potency is 13.3 µM (active) and 13.8 µM (active) in [1]; 18.8 µM (active) and 54.8 µM (active) in assay [3]; 11.9 µM (active) and 21.8 µM (active) in assay [5]; 750 nM (active) and 1.68 µM (active) and 548 nM (active) in [6]. The Potency entry in assay [2], in assay [4], in assay [8] and in assay [9] was “inactive” in each case. For the same compound, the compound was called inactive in assay [7] and in assay [10].
For `O=C(O)COc1ccc(C(=O)c2cccs2)c(Cl)c1Cl`, the Potency entry in assay [1], in assay [2], in [3], in [4], in assay [5] and in assay [6] was “inactive” each time. In addition, the Potency entry in assay [8] and in [9] was “inactive” throughout. In addition, the result in assay [7] and in [10] was inactive.
Turning to `CCC[C@@H]1C[C@@H](C(=O)N[C@@H]([C@H]2O[C@H](SC)[C@H](OP(=O)(O)O)[C@@H](O)[C@H]2O)[C@H](C)Cl)N(C)C1`, the Potency entry in assay [1], in [2], in assay [3], in assay [4], in assay [5] and in assay [6] was “inactive” in each case. Further, the Potency result in [8] and in [9] was “inactive” in each case. For the same compound, the compound was called inactive in assay [7] and in assay [10].
For the compound `CC[C@@H](C(=O)[C@@H](C)[C@@H](O)[C@H](C)CCc1ccc(C)c(O)c1C(=O)O)[C@H]1O[C@](CC)([C@H]2CC[C@](O)(CC)[C@H](C)O2)C[C@@H]1C`, the Potency is 23.7 µM (active) in assay [1]; 26.6 µM (active) in assay [3]; 23.7 µM (active) in assay [4]; 5.96 µM (active) in assay [5]; 1.06 µM (active) in assay [6]. For the same compound, the Potency entry in assay [2], in [8] and in assay [9] was “inactive” in each case. Also, the result in [7] and in assay [10] was inactive.
Consider `CC1(C)S[C@@H]2[C@H](NC(=O)[C@@H](NC(=O)N3CCNC3=O)c3ccccc3)C(=O)N2[C@H]1C(=O)O`, for which the Potency entry in assay [1], in [2], in assay [3], in assay [4], in [5] and in assay [6] was “inactive” each time. The Potency entry in assay [8] and in [9] was “inactive” in each case. Moreover, the result in assay [7] and in assay [10] was inactive.
On to `O=P(O)(O)CP(=O)(O)O`, for which the Potency result in assay [1], in [2], in [3], in assay [4], in assay [5] and in assay [6] was “inactive” throughout. Further, the Potency entry in [8] and in assay [9] was “inactive” in each case. In addition, the result in [7] and in assay [10] was inactive.
With `CC(=NCc1ccccc1)c1ccccc1O`, the Potency entry in assay [1], in [2], in [3], in assay [4], in assay [5] and in assay [6] was “inactive” throughout. Besides, the Potency entry in [8] and in [9] was “inactive” in each case. The call in assay [7] and in assay [10] was inactive.
Turning to `CC(C)(Oc1ccc(C2CCCc3ccccc32)cc1)C(=O)O` (stereo not given), the Potency entry in assay [1], in [2], in assay [3], in [4], in [5] and in assay [6] was “inactive” each time. In addition, the Potency result in assay [8] and in assay [9] was “inactive” throughout. For the same compound, the outcome in [7] and in assay [10] was inactive.
As to `CC(C)C[C@@H]1NC(=O)[C@H](CCCN)NC(=O)[C@H](C(C)C)NC(=O)[C@@H]2CCCN2C(=O)[C@@H](Cc2ccccc2)NC(=O)[C@H](CC(C)C)NC(=O)[C@H](CCCN)NC(=O)[C@H](C(C)C)NC(=O)[C@@H]2CCCN2C(=O)[C@@H](Cc2ccccc2)NC1=O` (cyclo(V[Orn]L[dF]PV[Orn]L[dF]P)), the Potency in assay [1] is 1.88 µM (active); in assay [3], 2.66 µM (active); in assay [4], 2.98 µM (active); in assay [5] it was 13.3 µM (active); in assay [6] it was 0.237 µM (active). Also, the Potency result in assay [2], in assay [8] and in assay [9] was “inactive” throughout. The compound was classed as inactive in assay [7] and in [10].
`C[C@@H]1C[C@H]2[C@@H]3C[C@H](F)C4=CC(=O)C=C[C@]4(C)[C@@]3(Cl)[C@@H](O)C[C@]2(C)[C@H]1C(=O)COC(=O)C(C)(C)C`: the Potency result in assay [1], in assay [2], in assay [3], in [4], in assay [5] and in [6] was “inactive” throughout. Further, the Potency result in [8] and in [9] was “inactive” throughout. The compound was called inactive in [7] and in [10].
On to `CN(C)CCc1c[nH]c2ccc(Cn3cncn3)cc12`, for which the Potency entry in assay [1], in [2], in assay [3], in assay [4], in assay [5] and in assay [6] was “inactive” throughout. For the same compound, the Potency result in assay [8] and in [9] was “inactive” each time. Besides, the call in assay [7] and in assay [10] was inactive.
On to `COC1=C(OC)C(=O)C(C/C=C(\C)CC/C=C(\C)CC/C=C(\C)CC/C=C(\C)CC/C=C(\C)CC/C=C(\C)CC/C=C(\C)CC/C=C(\C)CC/C=C(\C)CCC=C(C)C)=C(C)C1=O`, for which the Potency result in assay [1], in assay [2], in [3], in assay [4], in assay [5] and in assay [6] was “inactive” each time. The Potency result in [8] and in assay [9] was “inactive” each time. The call in assay [7] and in [10] was inactive.
As to `NC[C@H]1O[C@H](O[C@H]2[C@H](O)[C@@H](O[C@H]3O[C@H](CO)[C@@H](O)[C@H](N)[C@H]3O)[C@H](N)C[C@@H]2N)[C@H](N)C[C@@H]1O`, the Potency result in [1], in assay [2], in [3], in assay [4], in [5] and in assay [6] was “inactive” throughout. Also, the Potency result in assay [8] and in assay [9] was “inactive” each time. Further, the compound was classed as inactive in assay [7] and in assay [10].
With `COC(=O)C(CN)c1c[nH]c2ccc(OC)cc12` (stereo not given), the Potency entry in assay [1], in [2], in assay [3], in [4], in assay [5] and in [6] was “inactive” in each case. For the same compound, the Potency entry in assay [8] and in [9] was “inactive” in each case. The result in assay [7] and in assay [10] was inactive.

For the origin of these results see PubChem BioAssay (Tox21).
